Compound activity: PubChem, National Center for Advancing Translational Sciences (NCATS)
ERK AVP block = blocks ERK signaling stimulated by vasopressin | HEK293-V1b, vasopressin-stimulated pERK AlphaScreen | Potency, µM (doses to about 57.5 µM), hits mostly inhibitors | actives 0.99% (n = 72,000); further: nearly all actives have a fitted effect of over 55% in size
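HEK293 cells stably expressing V1b receptor, preincubated 30 min at 37 °C with compound, then stimulated 5 min with 25 nM vasopressin. Phospho-ERK by AlphaScreen SureFire after 5 h RT; normalized to DMSO and vasopressin; AC50 by Hill fit.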
Casp1 inh = allosteric or competitive inhibitors of human caspase-1; P29466; Caspase-1 enzyme, Ac-WEHD-AFC fluorogenic rate; Potency, µM (titrated, usually from 57.5 µM), usual class: inhibitors; actives 0.03% (n = 75,000); AID 900
Target sequence (P29466 120-297 limits assumed): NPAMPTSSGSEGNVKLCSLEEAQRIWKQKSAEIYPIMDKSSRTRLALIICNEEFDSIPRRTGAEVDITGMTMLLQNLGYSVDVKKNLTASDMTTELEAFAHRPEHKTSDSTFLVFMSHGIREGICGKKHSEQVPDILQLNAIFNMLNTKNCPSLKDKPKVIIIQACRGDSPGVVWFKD
Target sequence (P29466 317-404 limits assumed): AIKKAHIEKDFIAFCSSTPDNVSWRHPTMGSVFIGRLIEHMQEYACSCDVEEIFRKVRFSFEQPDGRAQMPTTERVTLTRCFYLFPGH
Casp7 inh = caspase-7 (human) inhibition, allosteric or competitive; P55210; recombinant caspase-7, Ac-DEVD-AFC fluorescence rate; Potency, µM (top dose mostly 57.5 µM), most hits filed as inhibitors; actives 0.02% (n = 75,000); AID 889; active means well fitted inhibition curve with a large enough effect in the main read-out, with a control signal flat, not every such curve was filed as active; inconclusive means small, poorly fitted or top-dose-only effect, or a change in a side signal
Target sequence (P55210 24-198 limits assumed): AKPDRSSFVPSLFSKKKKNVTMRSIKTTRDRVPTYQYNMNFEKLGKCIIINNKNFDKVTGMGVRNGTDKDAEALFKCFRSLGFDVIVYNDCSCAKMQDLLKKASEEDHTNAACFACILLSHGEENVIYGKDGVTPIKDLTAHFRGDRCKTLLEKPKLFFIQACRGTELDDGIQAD
Target sequence (P55210 207-303 limits assumed): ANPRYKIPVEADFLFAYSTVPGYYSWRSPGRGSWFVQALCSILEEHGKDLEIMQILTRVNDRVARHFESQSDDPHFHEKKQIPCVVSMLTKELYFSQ
15-hLO inh = blocks human 15-lipoxygenase activity. P16050. purified 15hLO-1, xylenol orange hydroperoxide absorbance. Potency, µM (series often up to 57.1 µM), usual class: inhibitors. actives 1.4% (n = 74,000). AID 887; further: nearly all actives have a fitted effect of over 55% in size
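Readout: Fe(III)-xylenol orange absorbance, 573-to-405 nm ratio as reaction progress. Enzyme 40 nM purified human 15hLO-1, substrate 50 uM arachidonic acid, 6 min RT after 15 min compound preincubation; Hepes pH 7.5 buffer with Triton X-100.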
15-hLO-2 inh = 15-hLO-2 (ALOX15B) enzyme inhibition. O15296. purified 15hLO-2, xylenol orange hydroperoxide absorbance. Potency, µM (titrated, usually from 57.1 µM), usual class: inhibitors. actives 0.56% (n = 110,000); further: nearly all actives have a fitted effect of over 60% in size
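Purified human 15hLO-2 (50 nM) preincubated 15 min with compound, then 45 uM arachidonic acid for 90 min at RT in 25 mM Hepes pH 7.5, 0.01% Triton X-100. Hydroperoxide detected by Fe-xylenol orange; 573/405 nm absorbance ratio.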
A number is an active result; [ ] = remark or other dose. Most compounds without a hit are left out; they make up all but 1.7% or so of the library. Unless noted, the call rests on the fitted dose curve; in most records, active means well fitted curve in the direction sought with a large enough effect; inconclusive means small, poorly fitted or top-dose-only effect, or another doubt; inactive means no such curve, though single readings can be large; an effect the other way counts as inactive or inconclusive.

For Cc1ccc(C2C3CSCC=C3C(C#N)=C(N)C2(C#N)C#N)cc1 (stereo unspecified) the results were ERK AVP block inactive, Casp1 inh inconclusive, Casp7 inh inactive, 15-hLO inh 25µM and 15-hLO-2 inh inactive.
COC(=O)NC(/C=C/c1ccco1)[C@@]1(C(=O)OC)CCCC1=O (stereo partly specified) was read as ERK AVP block inactive[11.5 µM], Casp1 inh inactive[11.5 µM], Casp7 inh inactive[11.5 µM] and 15-hLO inh inactive[11.4 µM].
`c1coc(-c2nc3ccccc3nc2-c2ccco2)c1` gave ERK AVP block inactive, Casp7 inh inconclusive, 15-hLO inh 25µM and 15-hLO-2 inh inactive.
Screening CC(=O)NCC(=O)N[C@H](CCC(=O)O)C(=O)O returned ERK AVP block inactive, Casp1 inh inactive, Casp7 inh inactive, 15-hLO inh inactive and 15-hLO-2 inh inactive.
Screening COc1ccc(-c2nc(C#N)c(N3CCc4ccccc4C3)o2)cc1OC returned 15-hLO-2 inh inactive.
Screening Cc1cc(NC(=O)CCCC(=O)NCc2cccs2)no1 returned ERK AVP block inconclusive, Casp7 inh inconclusive, 15-hLO inh 20µM and 15-hLO-2 inh inactive.
`CN(C)C(=O)c1ccc(-c2ccc3ncnc(N4CCC(C(=O)O)CC4)c3c2)cc1` gave ERK AVP block inactive, Casp1 inh inactive, Casp7 inh inactive, 15-hLO inh inactive and 15-hLO-2 inh inactive.
`CS(=O)(=O)Nc1cccc(-c2nc(-n3ccnc3)c3ccccc3n2)c1` gave ERK AVP block inactive, Casp1 inh inactive, Casp7 inh inactive, 15-hLO inh inactive and 15-hLO-2 inh inactive.
O=[N+]([O-])c1ccc2c(c1)c(S(=O)(=O)O)cc1nonc12 was read as ERK AVP block inactive[11.5 µM], Casp1 inh inactive[11.5 µM], Casp7 inh inactive[11.5 µM], 15-hLO inh inactive[11.4 µM] and 15-hLO-2 inh inactive[11.4 µM].
C(=N\c1c(-c2ccccc2)nc2n1CCS2)/c1ccccc1 was read as ERK AVP block 20µM, Casp1 inh inactive, Casp7 inh inactive, 15-hLO inh inactive and 15-hLO-2 inh inactive.
O=C(c1cccs1)c1no[n+]([O-])c1C(=O)c1cccs1 was read as ERK AVP block 5µM, Casp1 inh inactive, Casp7 inh inactive, 15-hLO inh inactive and 15-hLO-2 inh inactive.
For Cn1c(=O)c2c(nc(NC(Cc3ccccc3)C(=O)O)n2Cc2ccccc2)n(C)c1=O (stereo unspecified) the results were ERK AVP block inactive, Casp1 inh inactive, Casp7 inh inactive, 15-hLO inh 25µM and 15-hLO-2 inh inactive.
Screening COc1cc2c(cc1OC)-c1cc(NC3CCCCCC3)nc(=O)n1CC2 returned ERK AVP block inconclusive, Casp1 inh inactive, Casp7 inh inactive, 15-hLO inh inactive and 15-hLO-2 inh inactive.
N#Cc1ccccc1Sc1ccccc1N was read as 15-hLO-2 inh inactive.
For S=C(NCc1cccnc1)Nc1ccc(Cl)cc1 the results were 15-hLO-2 inh inactive.
O=C1C(=C2CCCCC2)SC(=S)N1Cc1ccco1 was read as ERK AVP block inactive, Casp1 inh inactive, Casp7 inh inactive, 15-hLO inh 4µM and 15-hLO-2 inh inconclusive.
For Nc1nc(CSc2n[nH]c(-c3ccccc3)n2)nc(Nc2ccccc2)n1 the results were ERK AVP block 25.1µM, Casp1 inh inactive, Casp7 inh inactive, 15-hLO inh inactive and 15-hLO-2 inh inactive.
OC[C@@H]1O[C@@H](n2cnc3c(N[C@@H]4C[C@@H]5CC[C@H]4C5)ncnc32)[C@@H](O)[C@H]1O was read as ERK AVP block inactive, Casp1 inh inactive, Casp7 inh inactive, 15-hLO inh inactive and 15-hLO-2 inh inactive.
`O=c1cc(-c2ccccc2)oc2ccccc12` gave ERK AVP block inactive, Casp1 inh inactive, Casp7 inh inactive, 15-hLO inh inactive and 15-hLO-2 inh inactive.
Screening CC(C)=CC1C(CO)C1(C)C (stereo unspecified) returned ERK AVP block inactive, Casp1 inh inactive, Casp7 inh inactive, 15-hLO inh inconclusive and 15-hLO-2 inh inactive.
For COc1ccc(-c2coc3cc(O)cc(O)c3c2=O)cc1 the results were ERK AVP block 16µM, Casp1 inh inactive, Casp7 inh inactive, 15-hLO inh inactive and 15-hLO-2 inh inactive.
For Cc1ccc(S(=O)(=O)N[C@H]2COC(=O)C/C=C\[C@@H](C)[C@H](NS(=O)(=O)c3ccc(C)cc3)COC(=O)[C@H](C)NC(=O)C/C=C\[C@H]2C)cc1 the results were ERK AVP block inactive[11.5 µM], Casp1 inh inactive[11.5 µM], Casp7 inh inactive[11.5 µM] and 15-hLO inh inactive[11.4 µM].
Screening COc1ccccc1NC(=O)N1CCN(c2cccc(C(F)(F)F)c2)CC1 returned ERK AVP block inactive, Casp1 inh inactive, Casp7 inh inactive, 15-hLO inh 40µM and 15-hLO-2 inh inactive[2.29 µM].
CCc1cccc(NC(=O)CS(=O)Cc2nc(-c3ccc(C)cc3)oc2C)c1 (stereo unspecified) was read as ERK AVP block 32µM, Casp1 inh inactive, Casp7 inh inactive, 15-hLO inh inactive and 15-hLO-2 inh inactive.
Screening CCC1CCCCN1c1nc(-c2ccncc2)nc2ccccc12 (stereo unspecified) returned 15-hLO-2 inh inactive.
`O=C1NN(c2ccc(Cl)c(Cl)c2)C(=O)/C1=C/c1cccc(OC(=O)c2cccs2)c1` gave 15-hLO-2 inh 10µM.
Screening CC(=O)CCc1oc2ccc(NC(C)=O)cc2c1-c1ccc(C)o1 returned ERK AVP block 32µM, Casp1 inh inactive, Casp7 inh inactive, 15-hLO inh 16µM and 15-hLO-2 inh inactive.
For Cc1ccc(C(=O)Oc2ccc(-c3nccc(-c4ccccn4)n3)cc2)cc1 the results were 15-hLO-2 inh inactive.
For CCCCCCc1c(O)c2ccccc2[nH]c1=O the results were ERK AVP block inactive, Casp1 inh inactive, Casp7 inh inactive, 15-hLO inh inactive and 15-hLO-2 inh inactive[11.4 µM].
For O=C(c1ccccc1)c1cc(F)c(N2CCOCC2)cc1Cl the results were Casp7 inh inactive, 15-hLO inh inactive and 15-hLO-2 inh inactive.
`N=C(C[C@@H](O)COc1ccccc1-c1ccccc1)N1CCCCC1` gave ERK AVP block inactive, Casp1 inh inactive, Casp7 inh inactive, 15-hLO inh inactive and 15-hLO-2 inh inactive.
Screening O=C(Nc1ccc(-c2nc3cccnc3s2)cc1)c1ccco1 returned Casp1 inh inactive, Casp7 inh inactive, 15-hLO inh 25µM and 15-hLO-2 inh inactive.
Screening O=C(O)c1cc2c(cc1S(=O)(=O)O)[C@H]1[C@@H]([C@H]3[C@H]2[C@@]2(Cl)C(Cl)=C(Cl)[C@]3(Cl)C2(Cl)Cl)[C@]2(Cl)C(Cl)=C(Cl)[C@@]1(Cl)C2(Cl)Cl returned ERK AVP block inactive[11.5 µM], Casp1 inh inactive[11.5 µM], Casp7 inh inactive[11.5 µM], 15-hLO inh 5µM and 15-hLO-2 inh inactive[11.4 µM].
For CCOc1ccc(/C=C/C(=O)c2cccs2)cc1 the results were ERK AVP block inactive, Casp1 inh inactive, Casp7 inh inconclusive, 15-hLO inh inactive and 15-hLO-2 inh inactive.
`COc1ccccc1-c1nc(C#N)c(N2CCc3ccccc3C2)o1` gave ERK AVP block 20µM, Casp1 inh inactive, Casp7 inh inactive, 15-hLO inh inactive and 15-hLO-2 inh inactive.
CC(C)C(=O)N[C@H]1CCCN1C(=O)/C=C\c1ccccc1 was read as ERK AVP block inactive[11.5 µM], Casp1 inh inactive[11.5 µM], Casp7 inh inactive[11.5 µM] and 15-hLO inh inactive[11.4 µM].
